Laboratory results taken from the supplement of paper PMC10849652.
Of roughly 7,900 targets only a part is listed; those with a hit were picked by preference. About 0.6% of all pairs of compound and target were hits.

Experiments:
Test in all cases: log2 fold change, soluble protein after heating vs DMSO (PISA); higher = thermal stabilisation; K562 cells, 10 uM, 30 min; active = over 0.2 and 3.5 SD of the protein, either way, in both replicates (recomputed)
[1] = compound: NC(=O)Nc1cc(-c2cccc(F)c2)sc1C(=O)N[C@H]1CCCNC1
Summary of the method: (§1)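 Aliquots of K562 cells (2×10^6 cells/mL) treated with 10 μM compound for 30 min were heated for 3 min over 48°C-58°C. After pooling and extraction in PBS with 0.5% NP-40 at 4°C, soluble protein from a 21,000xg, 90 min spin was quantified by TMTpro 16plex LC-MS/MS with channel sums equalised. Thermal stability is expressed against control samples, from duplicates, as a log2 fold change.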

[2] = compound: NC(=O)c1cnc(N[C@@H]2CCCC[C@@H]2N)nc1Nc1cccc(-n2nccn2)c1
Summary of the method: as §1

[3] = compound: NC1(c2ccc(-c3nc4ccn5c(=O)[nH]nc5c4cc3-c3ccccc3)cc2)CCC1
Summary of the method: as §1

[4] = compound: NCC(=O)Nc1ccc(-n2nc(C(F)(F)F)cc2-c2ccc3c(ccc4ccccc43)c2)cc1
Summary of the method: as §1

entinostat = compound: Nc1ccccc1NC(=O)c1ccc(CNC(=O)OCc2cccnc2)cc1 [entinostat]
Summary of the method: as §1

vorinostat = compound: O=C(CCCCCCC(=O)Nc1ccccc1)NO [vorinostat]
Summary of the method: as §1

citarinostat = compound: O=C(CCCCCCNC(=O)c1cnc(N(c2ccccc2)c2ccccc2Cl)nc1)NO [citarinostat]
Summary of the method: as §1

silmitasertib = compound: O=C(O)c1ccc2c(c1)nc(Nc1cccc(Cl)c1)c1ccncc12 [silmitasertib]
Summary of the method: as §1

[5] = compound: O=C1NC(=O)C(c2cnc3ccccn23)=C1c1cn2c3c(cc(F)cc13)CN(C(=O)N1CCCCC1)CC2
Summary of the method: as §1

[6] = compound: c1cc(OCCN2CCCCC2)cc(-c2n[nH]c3ccc(-c4nnc[nH]4)cc23)c1
Summary of the method: as §1

Measured: log2 fold change

TAX1BP1 (UniProt Q86VP1)
inactive: [1] 0.028 | [2] -0.062 | [3] -0.202 | [4] -0.102 | entinostat -0.013 | vorinostat -0.183 | citarinostat 0.061 | silmitasertib 0.042 | [5] -0.011 | [6] -0.081

SNRPB2 (UniProt P08579)
inactive: [1] 0.047 | [2] -0.012 | [3] 0.03 | [4] 0.038 | entinostat -0.016 | vorinostat -0.027 | citarinostat 0.023 | silmitasertib 0.051 | [5] 0.046 | [6] -0.034

SULT1A1 (UniProt P50225)
inactive: [1] -0.049 | [2] 0.039 | [3] -0.179 | [4] 0.123 | entinostat 0.133 | vorinostat 0.063 | citarinostat 0.056 | silmitasertib -0.038 | [5] -0.095 | [6] 0.032

SRP68 (UniProt Q9UHB9)
inactive: [1] -0.068 | [2] -0.08 | [3] -0.094 | [4] -0.035 | entinostat 0.101 | vorinostat 0.08 | citarinostat 0.095 | silmitasertib 0.08 | [5] 0.096 | [6] -0.062

TGFBI (UniProt Q15582)
inactive: [1] -0.037 | [2] -0.136 | [3] -0.116 | [4] -0.116 | entinostat 0.056 | vorinostat 0.309 | citarinostat -0.056 | silmitasertib 0.114 | [5] -0.01 | [6] 0.202

SPECC1 (UniProt Q5M775)
inactive: [1] -0.126 | [2] -0.053 | [3] -0.124 | [4] -0.132 | entinostat -0.007 | vorinostat 0 | citarinostat -0.213 | silmitasertib 0.08 | [5] -0.06 | [6] -0.091

SUCLG1 (UniProt P53597)
Chain of UniProt P53597 (P53597 whole entry, looked up): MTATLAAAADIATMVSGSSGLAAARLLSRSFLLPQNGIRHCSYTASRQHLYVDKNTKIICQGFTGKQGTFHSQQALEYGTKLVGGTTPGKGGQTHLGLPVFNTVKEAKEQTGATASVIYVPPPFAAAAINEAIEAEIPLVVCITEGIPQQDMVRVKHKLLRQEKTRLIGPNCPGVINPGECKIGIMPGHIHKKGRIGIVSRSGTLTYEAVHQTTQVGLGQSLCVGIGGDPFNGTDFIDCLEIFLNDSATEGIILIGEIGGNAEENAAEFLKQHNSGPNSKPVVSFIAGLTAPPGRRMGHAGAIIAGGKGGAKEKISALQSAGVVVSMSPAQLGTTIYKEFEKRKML
inactive: [1] -0.037 | [2] -0.077 | [3] -0.106 | [4] -0.059 | entinostat 0.012 | vorinostat 0 | citarinostat 0.043 | silmitasertib -0.037 | [5] -0.073 | [6] -0.049

STK39 (UniProt Q9UEW8)
inactive: [1] -0.064 | [2] 0.034 | [3] -0.146 | [4] -0.028 | entinostat 0.069 | vorinostat 0.063 | citarinostat 0.051 | silmitasertib 0.003 | [5] 0.003 | [6] -0.072

STAT3 (UniProt P40763)
Chain of UniProt P40763 (P40763 whole entry, looked up): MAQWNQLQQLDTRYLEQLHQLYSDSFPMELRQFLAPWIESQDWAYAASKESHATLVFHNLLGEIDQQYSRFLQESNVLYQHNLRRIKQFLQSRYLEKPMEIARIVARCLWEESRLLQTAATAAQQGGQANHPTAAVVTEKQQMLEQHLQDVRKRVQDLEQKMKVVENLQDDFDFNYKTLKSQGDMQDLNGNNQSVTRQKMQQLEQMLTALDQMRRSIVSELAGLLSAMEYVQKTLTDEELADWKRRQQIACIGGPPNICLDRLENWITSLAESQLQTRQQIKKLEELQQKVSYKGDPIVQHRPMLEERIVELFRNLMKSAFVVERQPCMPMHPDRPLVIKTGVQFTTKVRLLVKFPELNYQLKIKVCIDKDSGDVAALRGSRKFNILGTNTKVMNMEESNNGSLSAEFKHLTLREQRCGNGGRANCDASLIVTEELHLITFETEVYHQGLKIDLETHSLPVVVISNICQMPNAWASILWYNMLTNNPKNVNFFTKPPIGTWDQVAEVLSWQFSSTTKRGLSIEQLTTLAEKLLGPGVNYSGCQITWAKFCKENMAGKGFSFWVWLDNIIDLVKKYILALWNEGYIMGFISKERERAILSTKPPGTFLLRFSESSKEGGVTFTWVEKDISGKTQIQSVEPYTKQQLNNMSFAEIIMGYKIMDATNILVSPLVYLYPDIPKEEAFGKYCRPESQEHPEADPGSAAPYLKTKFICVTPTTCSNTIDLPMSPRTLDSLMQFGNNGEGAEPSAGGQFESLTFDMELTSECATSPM
inactive: [1] -0.001 | [2] -0.047 | [3] -0.2 | [4] -0.092 | entinostat 0.089 | vorinostat 0.101 | citarinostat 0.062 | silmitasertib 0.103 | [5] -0.036 | [6] -0.016

SLC6A6 (UniProt P31641)
inactive: [1] -0.099 | [2] 0.03 | [3] 0.024 | [4] -0.19 | entinostat -0.031 | vorinostat -0.059 | citarinostat 0.065 | silmitasertib 0.039 | [5] 0.086
active: [6] 0.269

STK4 (UniProt Q13043)
inactive: [2] -0.031 | [3] -0.1 | [4] 0.006 | entinostat -0.041 | vorinostat 0.011 | citarinostat 0.064 | silmitasertib -0.015 | [5] -0.031 | [6] -0.122
active: [1] 0.248

STXBP5 (UniProt Q5T5C0)
inactive: [1] 0.006 | [2] -0.022 | [3] -0.145 | [4] -0.033 | entinostat -0.011 | vorinostat 0.004 | citarinostat 0.024 | silmitasertib 0.041 | [5] -0.04 | [6] -0.003

TIMM13 (UniProt Q9Y5L4)
Chain of UniProt Q9Y5L4 (Q9Y5L4 whole entry, looked up): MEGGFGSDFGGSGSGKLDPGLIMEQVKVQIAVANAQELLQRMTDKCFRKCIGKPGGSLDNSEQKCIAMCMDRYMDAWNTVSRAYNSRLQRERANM
inactive: [1] 0.114 | [2] 0.031 | [3] -0.027 | [4] 0.012 | entinostat 0.01 | vorinostat 0.031 | citarinostat 0.117 | silmitasertib -0.016 | [5] 0.152 | [6] 0.107

TGFBR1 isoform 2 (UniProt P36897)
inactive: [1] 0.029 | [2] 0.072 | [3] -0.041 | [4] 0.002 | entinostat 0.093 | vorinostat -0.083 | citarinostat 0.017 | silmitasertib 0.073 | [5] -0.052 | [6] -0.054

STK11IP (UniProt Q8N1F8)
inactive: [1] 0.098 | [2] -0.412 | [3] -0.285 | [4] 0.086 | entinostat 0.046 | vorinostat -0.184 | citarinostat -0.032 | silmitasertib 0.217 | [5] 0.095 | [6] 0.016

TERF2IP (UniProt Q9NYB0)
inactive: [1] 0.009 | [2] -0.132 | [3] 0.007 | [4] -0.018 | entinostat 0.061 | vorinostat 0.041 | citarinostat 0.068 | silmitasertib 0.121 | [5] -0.051 | [6] -0.073

SLC25A42 (UniProt Q86VD7)
inactive: [1] 0.121 | [2] 0.021 | [3] -0.015 | [4] 0.05 | entinostat -0.027 | vorinostat -0.102 | citarinostat -0.015 | silmitasertib -0.033 | [5] -0.034 | [6] -0.046

STOM (UniProt P27105)
inactive: [1] -0.104 | [2] -0.043 | [3] -0.069 | [4] -0.019 | entinostat -0.003 | vorinostat 0.025 | citarinostat 0.007 | silmitasertib 0.067 | [5] 0.042 | [6] -0.091

SOAT1 (UniProt P35610)
inactive: [1] -0.073 | [2] -0.049 | [3] -0.171 | [4] -0.045 | entinostat 0.029 | vorinostat -0.063 | citarinostat 0.112 | silmitasertib 0.084 | [5] -0.098 | [6] -0.185

TGFBRAP1 (UniProt Q8WUH2)
inactive: [1] 0.065 | [2] -0.03 | [3] -0.209 | [4] -0.006 | entinostat -0.013 | vorinostat 0.256 | citarinostat -0.367 | silmitasertib 0.056 | [5] 0.069 | [6] 0.013

STK25 (UniProt O00506)
Chain of UniProt O00506 (O00506 whole entry, looked up): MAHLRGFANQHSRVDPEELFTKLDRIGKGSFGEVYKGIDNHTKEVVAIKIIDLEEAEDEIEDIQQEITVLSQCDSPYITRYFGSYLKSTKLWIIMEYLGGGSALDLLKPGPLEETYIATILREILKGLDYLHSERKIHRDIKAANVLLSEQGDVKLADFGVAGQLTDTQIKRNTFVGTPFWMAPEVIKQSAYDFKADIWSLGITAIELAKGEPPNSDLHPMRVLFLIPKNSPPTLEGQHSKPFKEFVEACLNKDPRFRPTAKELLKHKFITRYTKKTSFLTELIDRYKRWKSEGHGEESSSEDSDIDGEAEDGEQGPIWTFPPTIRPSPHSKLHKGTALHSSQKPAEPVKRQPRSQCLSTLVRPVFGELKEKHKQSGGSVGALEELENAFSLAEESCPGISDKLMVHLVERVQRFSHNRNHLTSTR
inactive: [1] -0.029 | [2] -0.06 | [3] -0.136 | [4] -0.08 | entinostat -0.016 | vorinostat 0.042 | citarinostat -0.026 | silmitasertib 0.078 | [5] -0.064 | [6] -0.034

TEX264 (UniProt Q9Y6I9)
active: [1] 0.548
inactive: [2] -0.001 | [3] 0.215 | [4] -0.033 | entinostat 0.006 | vorinostat -0.012 | citarinostat -0.054 | silmitasertib 0.02 | [5] -0.093 | [6] 0.515

SRP72 (UniProt O76094)
inactive: [1] -0.088 | [2] -0.054 | [3] -0.082 | [4] -0.128 | entinostat 0.069 | vorinostat 0.103 | citarinostat 0.095 | silmitasertib 0.042 | [5] 0.105 | [6] -0.129

SLC25A4 (UniProt P12235)
inactive: [1] -0.012 | [2] -0.035 | [3] -0.056 | [4] -0.006 | entinostat -0.019 | vorinostat -0.12 | citarinostat -0.021 | silmitasertib 0.009 | [5] -0.025 | [6] -0.002

SUOX (UniProt P51687)
Chain of UniProt P51687 (P51687 whole entry, looked up): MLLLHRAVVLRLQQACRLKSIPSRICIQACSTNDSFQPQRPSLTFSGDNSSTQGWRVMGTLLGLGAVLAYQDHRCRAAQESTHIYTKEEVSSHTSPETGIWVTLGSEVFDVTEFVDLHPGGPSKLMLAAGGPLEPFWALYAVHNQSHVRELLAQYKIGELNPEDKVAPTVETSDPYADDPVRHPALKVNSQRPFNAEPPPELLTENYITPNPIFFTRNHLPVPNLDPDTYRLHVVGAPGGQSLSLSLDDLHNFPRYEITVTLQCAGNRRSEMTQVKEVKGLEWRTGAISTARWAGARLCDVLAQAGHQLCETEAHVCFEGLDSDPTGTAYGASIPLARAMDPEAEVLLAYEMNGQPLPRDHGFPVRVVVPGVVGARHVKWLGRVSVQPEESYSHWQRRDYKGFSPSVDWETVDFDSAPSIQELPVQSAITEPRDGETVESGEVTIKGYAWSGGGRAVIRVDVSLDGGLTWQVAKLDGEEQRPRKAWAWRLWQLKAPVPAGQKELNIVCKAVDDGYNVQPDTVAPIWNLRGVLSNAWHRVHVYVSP
inactive: [1] -0.031 | [2] -0.022 | [3] 0.025 | [4] -0.005 | entinostat -0.014 | vorinostat -0.124 | citarinostat -0.017 | silmitasertib -0.021 | [5] -0.027 | [6] 0.014

SLC38A7 (UniProt Q9NVC3)
Chain of UniProt Q9NVC3 (Q9NVC3 whole entry, looked up): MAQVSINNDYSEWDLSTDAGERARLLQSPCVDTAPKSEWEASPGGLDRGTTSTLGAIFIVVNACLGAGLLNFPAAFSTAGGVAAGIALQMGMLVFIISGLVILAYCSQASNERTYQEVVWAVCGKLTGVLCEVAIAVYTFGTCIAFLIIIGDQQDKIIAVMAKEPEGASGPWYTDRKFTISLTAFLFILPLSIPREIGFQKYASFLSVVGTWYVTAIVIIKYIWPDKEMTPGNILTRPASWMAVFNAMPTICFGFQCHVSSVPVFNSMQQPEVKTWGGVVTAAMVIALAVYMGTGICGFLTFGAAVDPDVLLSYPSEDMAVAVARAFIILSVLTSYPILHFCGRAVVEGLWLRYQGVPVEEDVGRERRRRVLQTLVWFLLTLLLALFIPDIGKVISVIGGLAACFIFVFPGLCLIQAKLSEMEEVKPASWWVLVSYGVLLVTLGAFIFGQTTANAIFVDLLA
inactive: [1] -0.017 | [2] 0.002 | [3] -0.299 | [4] 0.197 | entinostat -0.066 | vorinostat 0.11 | citarinostat 0.085 | silmitasertib 0.022 | [5] -0.107 | [6] -0.004

TBC1D5 isoform 2 (UniProt Q92609)
inactive: [1] -0.006 | [2] -0.103 | [3] -0.233 | [4] -0.058 | entinostat 0.029 | vorinostat 0.086 | citarinostat 0.111 | silmitasertib 0.031 | [5] -0.076 | [6] -0.094

TM9SF2 (UniProt Q99805)
Chain of UniProt Q99805 (Q99805 whole entry, looked up): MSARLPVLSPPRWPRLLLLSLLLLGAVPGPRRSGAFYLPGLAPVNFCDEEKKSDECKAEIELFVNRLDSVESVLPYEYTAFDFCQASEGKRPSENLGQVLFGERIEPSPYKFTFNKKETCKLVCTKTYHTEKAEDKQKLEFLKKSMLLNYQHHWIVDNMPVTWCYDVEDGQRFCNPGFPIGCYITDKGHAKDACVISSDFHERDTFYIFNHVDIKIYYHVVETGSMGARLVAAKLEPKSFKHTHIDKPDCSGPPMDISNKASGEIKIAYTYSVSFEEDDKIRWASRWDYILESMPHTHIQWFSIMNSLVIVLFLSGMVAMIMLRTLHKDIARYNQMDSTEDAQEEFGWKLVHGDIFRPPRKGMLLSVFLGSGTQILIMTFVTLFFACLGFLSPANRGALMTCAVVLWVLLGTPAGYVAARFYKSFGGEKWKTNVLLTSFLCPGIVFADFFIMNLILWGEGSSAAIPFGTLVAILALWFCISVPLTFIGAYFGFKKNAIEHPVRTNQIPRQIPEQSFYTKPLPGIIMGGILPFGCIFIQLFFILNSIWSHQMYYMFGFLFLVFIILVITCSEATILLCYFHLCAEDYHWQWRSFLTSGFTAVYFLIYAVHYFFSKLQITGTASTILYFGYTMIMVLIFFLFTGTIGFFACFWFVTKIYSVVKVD
inactive: [1] 0.026 | [2] 0.006 | [3] -0.138 | [4] -0.022 | entinostat -0.006 | vorinostat 0.006 | citarinostat -0.003 | silmitasertib 0.002 | [5] -0.057 | [6] -0.062

TBC1D10B (UniProt Q4KMP7)
Chain of UniProt Q4KMP7 (Q4KMP7 whole entry, looked up): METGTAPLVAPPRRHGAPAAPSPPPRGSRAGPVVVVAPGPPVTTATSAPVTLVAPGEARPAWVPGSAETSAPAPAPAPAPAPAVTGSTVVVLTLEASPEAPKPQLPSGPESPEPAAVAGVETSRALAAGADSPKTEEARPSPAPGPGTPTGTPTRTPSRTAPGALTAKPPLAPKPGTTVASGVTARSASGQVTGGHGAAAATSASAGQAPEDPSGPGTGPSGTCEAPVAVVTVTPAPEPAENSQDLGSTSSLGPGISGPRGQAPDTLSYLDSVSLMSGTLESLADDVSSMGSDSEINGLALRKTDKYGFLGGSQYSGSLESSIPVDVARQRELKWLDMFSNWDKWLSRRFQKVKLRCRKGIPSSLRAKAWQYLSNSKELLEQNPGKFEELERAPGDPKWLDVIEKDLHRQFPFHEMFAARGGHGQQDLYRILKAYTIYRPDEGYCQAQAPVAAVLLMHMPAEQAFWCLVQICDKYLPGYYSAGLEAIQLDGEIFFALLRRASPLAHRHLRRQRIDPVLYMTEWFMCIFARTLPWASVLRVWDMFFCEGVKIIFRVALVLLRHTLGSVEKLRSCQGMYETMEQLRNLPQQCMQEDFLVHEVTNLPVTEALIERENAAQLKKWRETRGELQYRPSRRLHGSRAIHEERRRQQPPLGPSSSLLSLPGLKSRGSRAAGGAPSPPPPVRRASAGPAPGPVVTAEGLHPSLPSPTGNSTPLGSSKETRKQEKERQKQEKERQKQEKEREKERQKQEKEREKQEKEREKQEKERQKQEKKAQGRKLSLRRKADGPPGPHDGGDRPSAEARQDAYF
active: [6] -0.283
inactive: [1] -0.141 | [2] 0.007 | [3] 0.038 | [4] -0.027 | entinostat 0.017 | vorinostat -0.03 | citarinostat 0.039 | silmitasertib -0.009 | [5] -0.005

SORT1 (UniProt Q99523)
Chain of UniProt Q99523 (Q99523 whole entry, looked up): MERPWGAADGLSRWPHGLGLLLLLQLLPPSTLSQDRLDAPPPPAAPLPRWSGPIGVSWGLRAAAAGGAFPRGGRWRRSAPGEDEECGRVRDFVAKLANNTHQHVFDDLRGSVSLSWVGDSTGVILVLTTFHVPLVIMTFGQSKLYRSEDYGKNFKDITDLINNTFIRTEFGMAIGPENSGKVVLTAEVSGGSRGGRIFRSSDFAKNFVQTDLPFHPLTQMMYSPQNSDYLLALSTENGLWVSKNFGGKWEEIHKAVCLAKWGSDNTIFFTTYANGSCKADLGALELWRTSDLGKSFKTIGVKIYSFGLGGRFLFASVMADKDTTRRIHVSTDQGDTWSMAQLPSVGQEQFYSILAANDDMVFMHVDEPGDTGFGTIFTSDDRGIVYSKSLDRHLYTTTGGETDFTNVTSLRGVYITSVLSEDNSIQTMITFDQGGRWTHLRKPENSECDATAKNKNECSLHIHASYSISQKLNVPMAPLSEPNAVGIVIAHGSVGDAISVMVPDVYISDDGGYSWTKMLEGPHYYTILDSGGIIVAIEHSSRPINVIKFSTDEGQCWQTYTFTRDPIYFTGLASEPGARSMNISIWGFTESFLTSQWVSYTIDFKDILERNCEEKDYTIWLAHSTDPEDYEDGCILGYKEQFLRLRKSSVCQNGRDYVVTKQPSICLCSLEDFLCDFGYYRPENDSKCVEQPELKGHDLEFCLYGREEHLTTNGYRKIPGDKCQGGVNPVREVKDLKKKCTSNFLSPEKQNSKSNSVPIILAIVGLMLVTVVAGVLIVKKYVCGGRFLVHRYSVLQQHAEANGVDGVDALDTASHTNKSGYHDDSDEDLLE
inactive: [1] -0.005 | [2] -0.032 | [4] 0.038 | entinostat -0.017 | vorinostat -0.002 | citarinostat 0.073 | silmitasertib 0.006 | [5] 0.004 | [6] -0.139
active: [3] -0.687
